Results filed as inconclusive are left out. The source made the active and inactive calls. Unless noted, calls come from the whole dose curve; as a rule, active = well fitted curve in the direction sought with a large enough effect; inconclusive = small, poorly fitted or top-dose-only effect, or another doubt; inactive = no such curve, though single readings can be large; an effect the other way counts as inactive or inconclusive.

Assay [1] has as its target Pyruvate kinase PKM (Homo sapiens) (UniProt P14618). Briefly: qHTS Assay for Activators of Human Muscle Pyruvate Kinase (AID 954; active = well fitted curve in the direction sought with a large enough effect, not every such curve was filed as active). Summed up: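 Screening used highly purified human pyruvate kinase M2 under submaximal activity, with PEP at its Km and ADP below Km. After an hour at room temperature, ATP was read by luciferase luminescence.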
A short description of assay [2]: Cell Viability - LYMP1-002 - Assay at 16 hr (AID 948). Summed up: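 Human lymphoblastoid cells (LYMP1-002), 2500/well, were preincubated 5 hr at 37 C, then exposed to compounds for 16 hr at 37 C in complete medium. Cellular ATP was read by CellTiter-Glo luminescence after 30 min at room temperature; AC50 from Hill fits.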
Assay [3] in a line: MultiTox-Fluor Cytotoxicity Assay - LYMP1-002 - Dead Cells (AID 960). Note: nearly all actives have a fitted effect of over 60% in size. Note: potency is the fitted concentration of half-maximal effect. Summed up:
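Dead-cell fluorescence (Ex/Em 485/520) after 16 h compound exposure at 37 C of LYMP1-002 lymphoblastoid cells in complete medium; AC50 by Hill equation, with data scaled between DMSO and 15 uM tetraoctylammonium bromide.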

Assay [4] can be described thus: MultiTox-Fluor Cytotoxicity Assay - LYMP1-003 - Dead Cells (AID 961). Note: nearly all actives have a fitted effect of over 70% in size. In short, it runs like this:
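Acute toxicity is scored as increased dead-cell protease activity in human lymphoblastoid LYMP1-003 cells after 16 h compound exposure in complete culture medium. Activity is normalized to DMSO basal and 15 uM tetraoctylammonium bromide as full response.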

Assay [5] is described as follows: MultiTox-Fluor Cytotoxicity Assay - LYMP1-003 - Live Cells (AID 962).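 Note: cytotoxic hits lower the live-cell protease signal.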 Summed up:
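Live-cell protease activity (GF-AFC substrate, 405/510 nm, 60 min at room temperature) after 16 h, 37 C compound exposure of human lymphoblastoid LYMP1-003 cells; concentration-response fitted to the Hill equation for AC50.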

A short description of assay [6]: Cell Viability - LYMP1-003 - Assay at 24 hr (AID 963). Summed up: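 Concentration-response qHTS: ATP loss measured by CellTiter-Glo luminescence after 24 h compound exposure at 37 C. Cells were LYMP1-003 human lymphoblastoid, 2500 per well. AC50 derived via standard Hill equation modeling.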
A short description of assay [7]: Cell Viability - LYMP2-003 (AID 965).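 Note: cells exposed to compounds for 24 h before reading; nearly all actives have a fitted effect of over 50% in size.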 In short, it runs like this:
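Human lymphoblastoid cells (2500/well) were pre-incubated 5 hr at 37 C, then exposed to compounds over a concentration range for 24 hr at 37 C. Intracellular ATP was read by CellTiter-Glo luminescence; AC50 came from Hill-equation fits.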

Assay [8] in a line: Cell Viability - LYMP2-004 (AID 966). Note: nearly all actives have a fitted effect of over 65% in size. Summed up: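 AC50 values come from Hill modelling of concentration-dependent loss of intracellular ATP, measured by CellTiter-Glo luminescence. Human LYMP2-004 lymphoblastoid cells (2500/well) were exposed to compound for 24 h at 37 C.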
Assay [9] in a line: Cell Viability - LYMP2-005 (AID 967). Note: series mostly up to about 92 µM. Summed up:
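CellTiter-Glo luminescence (cellular ATP) read-out; LYMP2-005 lymphoblastoid cells, 2500/well, 5 h pre-incubation, then 24 h compound exposure at 37 C in complete medium. Tetraoctylammonium bromide positive control; AC50 by standard Hill fit.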

Assay [10] is described as follows: Cell Viability - LYMP2-009 (AID 968). Note: series mostly up to about 92 µM; nearly all actives have a fitted effect of over 55% in size.
The nature of assay [11]: Cell Viability - LYMP2-011 (AID 969). Note: nearly all actives have a fitted effect of over 60% in size. In short, it runs like this: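 Cytotoxicity qHTS with ATP content as read-out: lymphoblastoid cells (2500/well) exposed to compound for 24 h at 37 C, then luciferase luminescence measured. Concentration-response data fitted with the standard Hill equation to give AC50.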
Assay [12] is described as follows: Cell Viability - LYMP2-013 (AID 970). Note: series mostly up to about 92 µM; nearly all actives have a fitted effect of over 55% in size. In short, it runs like this: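 qHTS cytotoxicity: ATP-dependent luminescence (CellTiter-Glo, 30 min room temperature) read after 24 h compound exposure at 37 C of 2500 LYMP2-013 lymphoblastoid cells per well. Concentration-response fitted with Hill equation to give AC50.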
The nature of assay [13]: Cell Viability - LYMP2-015 (AID 971). Note: nearly all actives have a fitted effect of over 55% in size. In short, it runs like this:
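Cytotoxicity readout: decrease in intracellular ATP (CellTiter-Glo luminescence) in 2500 LYMP2-015 lymphoblastoid cells/well after 24 h compound exposure at 37 C. Concentration-response data fitted with the standard Hill equation to give AC50.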

Assay [14] in a line: Cell Viability - LYMP2-017 (AID 972). Note: series mostly up to about 92 µM; nearly all actives have a fitted effect of over 55% in size. Summed up:
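CellTiter-Glo luminescence (cellular ATP, 30 min RT) measured cytotoxicity after 24 hr compound treatment at 37 C. Cells were a human lymphoblastoid line, LYMP2-017, plated at 2500/well and incubated 5 hr first; concentration-response fitted with Hill equation for AC50.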

Assay [15] is described as follows: Cell Viability - LYMP2-019 (AID 973). Note: nearly all actives have a fitted effect of over 55% in size. In short, it runs like this:
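AC50 values come from Hill-equation fits of luminescent intracellular ATP (CellTiter-Glo, 30 min, room temperature) following 24 h compound exposure at 37 C. Cells: LYMP2-019 lymphoblastoid line, 2500 per well, in complete culture medium.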

Assay [16] can be described thus: Cell Viability - LYMP2-021 (AID 974). Note: nearly all actives have a fitted effect of over 55% in size. In short, it runs like this: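 AC50 values come from Hill-equation fits to CellTiter-Glo luminescence (ATP content), read after 24 hour compound exposure at 37 C of 2500 LYMP2-021 lymphoblastoid cells/well; tetraoctylammonium bromide as positive control.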
The nature of assay [17]: Cell Viability - LYMP2-023 (AID 975). Summed up:
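Intracellular ATP, read by CellTiter-Glo luminescence, reports viability after 24 hr compound exposure at 37 C. 2500 lymphoblastoid cells/well (LYMP2-023) seeded 5 hr beforehand; Hill fits give AC50; positive control tetraoctylammonium bromide.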

Assay [18] concerns the target Pyruvate kinase (Leishmania mexicana) (UniProt Q27686). The assay is described as follows: qHTS Validation Assay for Activators of Leishmania Mexicana Pyruvate Kinase (AID 959). In short, it runs like this: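 Pyruvate kinase activity of E451W LmPYK (0.2 nM) was followed as ATP output after 1 h at room temperature with 0.5 mM PEP and 0.1 mM ADP, detected by PKLight luminescence.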

The nature of assay [19]: Cell Viability - LYMP1-003 - Assay at 40 hr (AID 964). Note: nearly all actives have a fitted effect of over 60% in size. Note: potency is the fitted concentration of half-maximal effect. In short, it runs like this: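 Viability is taken as cellular ATP, read by CellTiter-Glo luminescence after 40 h of compound exposure at 37 C. Cells: human lymphoblastoid line LYMP1-003 at 2500/well; AC50 values derived by Hill-equation fitting of concentration-response data.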
In assay [20] the target is Pyruvate kinase PKM (Homo sapiens) (UniProt P14618). Briefly: qHTS Assay for Inhibitors of Human Muscle Pyruvate Kinase (AID 958). The note with it: purified human PKM enzyme activity. Summed up:
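Compound pinned into substrate mix (0.5 mM PEP, 0.1 mM ADP), then 0.1 nM PKM2 added; 1 h, RT. Stop/detection luciferase reagent added, luminescence read. Normalized to no-inhibition and no-enzyme or reference-inhibitor controls.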

Pyruvate kinase PKM (Homo sapiens), sequence (P14618 whole entry, looked up): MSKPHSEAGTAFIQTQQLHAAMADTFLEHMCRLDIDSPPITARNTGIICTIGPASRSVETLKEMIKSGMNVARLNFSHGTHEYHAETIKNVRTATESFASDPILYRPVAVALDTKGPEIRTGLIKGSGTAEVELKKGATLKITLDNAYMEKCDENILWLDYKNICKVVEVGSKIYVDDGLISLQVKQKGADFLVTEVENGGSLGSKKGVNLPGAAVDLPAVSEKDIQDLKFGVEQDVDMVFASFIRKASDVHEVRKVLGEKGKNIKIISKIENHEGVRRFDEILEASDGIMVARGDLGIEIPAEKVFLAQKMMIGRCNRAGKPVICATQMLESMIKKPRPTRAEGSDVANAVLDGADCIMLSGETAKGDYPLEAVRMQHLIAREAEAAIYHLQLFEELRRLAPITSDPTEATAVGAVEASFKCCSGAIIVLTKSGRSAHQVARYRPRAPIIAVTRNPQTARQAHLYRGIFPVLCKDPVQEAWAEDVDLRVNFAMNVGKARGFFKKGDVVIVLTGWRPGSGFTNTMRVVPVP
Pyruvate kinase (Leishmania mexicana), sequence (Q27686 2-499 E452W): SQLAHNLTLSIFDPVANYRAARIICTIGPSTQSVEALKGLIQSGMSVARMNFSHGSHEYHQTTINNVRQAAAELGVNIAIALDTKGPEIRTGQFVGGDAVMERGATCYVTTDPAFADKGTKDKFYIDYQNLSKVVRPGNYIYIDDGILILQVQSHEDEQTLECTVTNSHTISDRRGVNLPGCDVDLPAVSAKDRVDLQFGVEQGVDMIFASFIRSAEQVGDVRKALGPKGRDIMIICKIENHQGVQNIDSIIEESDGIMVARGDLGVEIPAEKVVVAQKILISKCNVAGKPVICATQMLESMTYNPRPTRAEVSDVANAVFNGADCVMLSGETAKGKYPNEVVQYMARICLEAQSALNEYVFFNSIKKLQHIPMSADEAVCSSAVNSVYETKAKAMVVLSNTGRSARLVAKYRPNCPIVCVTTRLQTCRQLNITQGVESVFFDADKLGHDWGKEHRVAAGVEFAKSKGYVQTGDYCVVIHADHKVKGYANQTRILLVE

With `CNCCCC12CCC(c3ccccc31)c1ccccc12`, the call in assay [1] was inactive.
Turning to `CC(C)NCC(O)c1ccc(O)c(O)c1` (stereo not drawn), the compound was classed as inactive in assay [2], in [4], in assay [5], in assay [6], in assay [7] and in [8]. The call in [9], in [10], in assay [11], in assay [12], in [13] and in [14] was inactive. Further, the result in assay [15], in [16] and in assay [17] was inactive. In assay [3], the Potency entry is “inactive”.
In the case of `CC[N+](CC)(CC)CCOc1cccc(OCC[N+](CC)(CC)CC)c1OCC[N+](CC)(CC)CC`, in [1], the result was inactive.
Consider `Clc1ccc2c(c1)C(N1CCNCC1)=Nc1ccccc1O2`, for which the result in assay [1] was inactive.
In the case of `O=c1c(-c2ccc(O)cc2)coc2cc(O)cc(O)c12`, the outcome in [2], in [1], in [18], in assay [4], in assay [5] and in [6] was inactive. The outcome in [7], in [8], in assay [9], in assay [10], in assay [11] and in [12] was inactive. In addition, the call in [13], in assay [14], in assay [15], in assay [16] and in assay [17] was inactive. The Potency result in assay [3] and in [19] was “inactive” throughout.
With `CCc1cccc2c3c([nH]c12)C(CC)(CC(=O)O)OCC3` (stereo not drawn), the outcome in [1] was inactive.
Regarding `Cn1c(=O)c2[nH]cnc2n(C)c1=O`, the compound was classed as inactive in [2], in assay [1], in assay [4], in [5], in [6] and in assay [7]. Further, the compound was classed as inactive in assay [8], in [9], in assay [10], in assay [11], in [12] and in [13]. Also, the result in assay [14], in assay [15], in [16] and in [17] was inactive. The Potency entry in assay [3] and in assay [19] was “inactive” in each case.
As for `Cc1cn([C@H]2C[C@H](N=[N+]=[N-])[C@@H](CO)O2)c(=O)[nH]c1=O`, the compound was classed as inactive in assay [2], in assay [4], in assay [5], in assay [6], in assay [7] and in assay [8]. Besides, the outcome in [9], in [10], in assay [11], in [12], in assay [13] and in assay [14] was inactive. For the same compound, the call in assay [15], in assay [16] and in assay [17] was inactive. In addition, the Potency result in assay [3] and in assay [19] was “inactive” throughout.
On to `C[C@](N)(Cc1ccc(O)c(O)c1)C(=O)O`, for which, in assay [1], the result was inactive.
The same measure, in the same setting: under `Cc1cc(C(C)(C)C)cc(C)c1CC1=NCCN1` stands “inactive”.
For `N[C@@H](Cc1c[nH]c2ccc(O)cc12)C(=O)O`, the compound was classed as inactive in assay [2], in assay [1], in assay [4], in assay [5], in assay [6] and in assay [7]. Further, the call in [8], in assay [9], in assay [10], in assay [11], in assay [12] and in assay [13] was inactive. Besides, the compound was called inactive in assay [14], in [15], in [16] and in [17]. Besides, the Potency entry in [3] and in assay [19] was “inactive” throughout.
On to `Cc1ccccc1N1C(=O)c2cc(S(N)(=O)=O)c(Cl)cc2NC1C` (stereo not drawn), for which, in assay [1], the result was inactive.
On to `Nc1c2c(nc3ccccc13)CCCC2`, for which the compound was classed as inactive in assay [2], in [1], in [4], in assay [5], in [6] and in assay [7]. For the same compound, the call in assay [8], in [9], in assay [10], in assay [11], in assay [12] and in [13] was inactive. The compound was classed as inactive in assay [14], in [15], in assay [16] and in assay [17]. Also, the Potency result in assay [3] and in assay [19] was “inactive” in each case.
As to `Clc1ccc(C(c2ccccc2Cl)C(Cl)Cl)cc1` (stereo not drawn), the compound was called inactive in assay [2], in assay [1], in assay [4], in [5], in assay [6] and in [7]. In addition, the call in assay [8], in assay [9], in assay [10], in assay [11], in assay [12] and in [13] was inactive. For the same compound, the compound was called inactive in assay [14], in assay [15], in [16] and in [17]. Further, the Potency entry in assay [3] and in assay [19] was “inactive” each time.
Regarding `OCCN1CCN(CCCN2c3ccccc3Sc3ccc(C(F)(F)F)cc32)CC1`, in assay [1], the compound was classed as inactive.
In the case of `CN(C)CCCN1c2ccccc2CCc2ccc(Cl)cc21`, in assay [1], the call was inactive.
Take `CC(C)C(=O)Nc1ccc([N+](=O)[O-])c(C(F)(F)F)c1`: the compound was called inactive in assay [2], in assay [1], in assay [4], in [5], in assay [6] and in assay [7]. The call in assay [8], in [9], in assay [10], in assay [11], in assay [13] and in assay [14] was inactive. Moreover, the call in [16] and in [17] was inactive. Moreover, in assay [19], the Potency entry is “inactive”.
In the case of `Nc1ccn([C@H]2CC[C@@H](CO)O2)c(=O)n1`, the compound was called inactive in assay [2], in assay [1], in assay [4], in [5], in assay [6] and in assay [7]. Further, the outcome in [8], in assay [9], in [10], in assay [11], in [12] and in [13] was inactive. Further, the compound was called inactive in [14], in [15], in assay [16] and in assay [17]. Moreover, the Potency result in assay [3] and in [19] was “inactive” each time.
Consider `Cn1ccc2cc3c(cc21)CCN3C(=O)Nc1cccnc1`, for which the Potency in assay [20] is 6310 nM (active).
Still for that read-out and setting: under `O=C(Nc1ccc([N+](=O)[O-])cc1Cl)c1cc(Cl)ccc1O` stands 3160 nM (active).
For `COc1cc2c(c(OC)c1OC)-c1ccc(OC)c(=O)cc1[C@@H](NC(C)=O)CC2`, the Potency was 50.1 nM (active) in [3] and 20 nM (active) in [19]. The outcome in assay [8], in assay [12] and in assay [17] was inactive.

Source of the values: PubChem BioAssay (NCATS).
